Data taken from PubChem BioAssay.

assay: S6 kinase pathway phospho-S6 level changes – cell-based, A549, cytoblot, luminescence, serum-stimulated, primary screen (AID 1158); conditions: 5 h, higher = more signal;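 also: serum-stimulated A549 lung adenocarcinoma cells; signal is phosphorylated S6 detected by cytoblot immunostaining with HRP secondary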

| Compound | z-score |
| --- | --- |
| COc1cccc([C@H]2Oc3ccc(OC)cc3C(=NOC[C@@H](O)[C@H]3O[C@@H]4OC(C)(C)O[C@@H]4[C@H]3O)[C@@H]2O)c1 | -0.512 |
| O=C1[C@H]2[C@H]3[C@H](O)[C@H](O)CC(=NO[C@@H]4O[C@H](CO)[C@@H](O)[C@H](O)[C@H]4O)[C@H]3CC[C@H]2C(=O)N1c1cccc(Oc2ccccc2)c1 | -0.576 |
| CCN1C(=O)[C@H]2[C@H]3[C@H](O)[C@H](O)CC(=NOCC(C)C)[C@@H]3CC[C@H]2C1=O | -0.126 |
| CC(C)C[C@H](NC(=O)CCC1CC(OC(=O)NCc2cccc3ccccc23)CC2(CCCC(COC(=O)NCc3ccccc3)O2)O1)C(=O)NCC(c1ccccc1)c1ccccc1 (stereo not given in full) | -0.71 |
| COC(=O)CC=C[C@@H](C)[C@@H](C=NOC[C@H]1O[C@H](c2ccccc2)C=C[C@@H]1Oc1ccc(OC)cc1)NS(=O)(=O)c1ccc(C)cc1 | 0.0859 |
| C#CCCCON=C1C[C@@H](O)[C@@H](O)[C@@H]2[C@@H]3C(=O)N(c4ccc(F)cc4F)C(=O)[C@@H]3CC[C@H]12 | 0.27 |
| CO[C@H]1COC(=O)[C@@H](Cc2ccccc2)NC(=O)[C@@H](C)COC(=O)CCC[C@@H]1C | 0.781 |
| COc1cccc([C@H]2Oc3ccc(OC)cc3C(=NO[C@@H](C)c3cn([C@H](CO)Cc4ccccc4)nn3)[C@@H]2O)c1 | -0.15 |
| CCOC(=O)NN=C1C[C@@H](O)[C@@H](O)[C@@H]2[C@@H]3C(=O)N(Cc4ccc5c(c4)OCO5)C(=O)[C@@H]3CC[C@H]12 | -0.4 |
| O=C(NN=C1C[C@@H](O)[C@@H](O)[C@@H]2[C@@H]3C(=O)N(C[C@@H]4CCCO4)C(=O)[C@@H]3CC[C@H]12)OCc1ccccc1 | -0.249 |
